According to PubChem BioAssay (NCI):
About 83,000 compounds went through this panel and 20% of them were active in at least one assay; those are over-represented in the sample as a whole.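 Each cell line was grown in a 96-well plate and treated with one concentration of compound for 48 hours. Values below 10 were considered active.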 The source made the active and inactive calls.

system: OVCAR-4 ovarian; assay: NCI-60 one-dose screen, 48 h (100 = growth as untreated, 0 = no growth, -100 = all killed); settings: 10 µM
Protocol: Growth inhibition of the OVCAR-4 human tumor cell line is measured as a screen for anti-cancer activity. Cells are grown in 96 well plates and exposed to the test compound for 48 hours. Compounds are tested at a single concentration, which is 10^-5 M for most compounds. The reported endpoint is percent growth (GI% or GIPRCNT), where numbers from 0 - 100% represent growth inhibition, and numbers from -100% - 0 represent cell death. For example, a value of 40 represents 60% growth inhibition. A value of 0 means no net growth occurred over the course of the experiment. A value of -40 indicates 40% of cells at the beginning of the experiment died by the end of the experiment. A value of -100 means all cells are dead at the end of the experiment.
NCI-60 Human Tumor Cell Lines Screen was performed using the standard one-dose NCI protocol, which is described in more detail at https://dtp.cancer.gov/discovery_development/nci-60/default.htm.
Compounds with GIPRCNT values below 10 were considered active. Activity score was based on GIPRCNT using the following formula: […]
Score is 0 for GIPRCNT values of 100 or above, 50 for GIPRCNT values of 0, and 100 for GIPRCNT values of -100.

| Compound | growth |
| --- | --- |
| CCN(CC)CCOC(=O)c1ccc(N=Nc2ccc(O)c(OC)c2)cc1 | 111% (inactive) |
| Clc1ccc(-c2nc(-c3cccs3)cn3ccnc23)cc1 | 64.6% (inactive) |
| NC(=O)c1ccc(Br)o1 | 107% (inactive) |
| COc1ccc(C(=O)/C=C/c2cc(-c3ccc4c(c3)OCO4)n[nH]2)cc1OC | 59.9% (inactive) |
| COc1cc(OC)cc(-c2ccc(-c3ccc(C(=N)N)cn3)o2)c1 | 23.1% (inactive) |
| CCC(CCNc1cc(OC)cc2cccnc12)CN1C(=O)c2ccccc2C1=O (stereo not given) | 16.9% (inactive) |
| CCCc1c(C)nc2scc(-c3ccc(Cl)cc3)n2c1=O | 97.3% (inactive) |
| COc1cc(C2c3cc4c(cc3C(O)C(CO)C2CO)OCO4)cc(OC)c1OC (stereo not given) | 51% (inactive) |
| CCc1cc2n(n1)-c1ncc(C(=O)OC)cc1Oc1ccccc1-2 | 100% (inactive) |
| CC(C)=C1CCC(C)C/C1=N\N=C(N)N (stereo not given) | 107% (inactive) |
| Cc1cc(O)c(C2=NN(c3ccc(S(N)(=O)=O)cc3)C(c3ccc(N(C)C)cc3)C2)c(C)c1Cl (stereo not given) | 58.8% (inactive) |
| COc1cc(-c2nc3ccc(C)cc3[nH]2)ccc1OCC(=O)N=Nc1c(O)[nH]c2ccccc12 | -82.2% (active) |
| COc1cc(-c2nc3ccccc3[nH]2)ccc1OCc1nnc(-c2ccc(Br)cc2)o1 | 85.1% (inactive) |
| CCN(CCCNC(=O)Cc1cc(=O)oc2cc(N(C)C)ccc12)CCNc1ccnc2cc(Cl)ccc12 | 81.7% (inactive) |
| Cc1nnc2c3nnc(-c4ccc(Cl)cc4)n3c3ccccc3n12 | 115% (inactive) |
| COc1cc(N=C2C(=O)N(Cc3ccccc3)c3ccccc32)cc(OC)c1OC | 98.8% (inactive) |
| CC(=O)Nc1nc(C)c(C(=O)N/N=C/c2cccn2C)s1 | 108% (inactive) |
| COc1cc(-c2cc(-c3ccc(C)cc3)nc3nc(N)[nH]c(=O)c23)ccc1Oc1ccnc2cc(Cl)ccc12 | 66.3% (inactive) |
| CCOC(=O)/C(C#N)=C(/C)C1CC1 | 104% (inactive) |
| COc1ccc(Nc2ccnc(N3CCN(c4ccnc5cc(Cl)ccc45)CC3)n2)cc1 | 10.7% (inactive) |

| Compound | growth |
| --- | --- |
| COc1cc(OC)cc(-c2n/c(=C\c3c(O)[nH]c4ccc(OC)cc34)cc3c2=Nc2ccccc2-3)c1 | 15.3% (inactive) |
| COc1ccc(C2=Cc3ccc(OC(C)=O)cc3OC2)cc1 | 88.1% (inactive) |
| O=S(=O)(O)C1(O)CCCCC1 | 79.1% (inactive) |
| COc1cc(OC)cc(N2CCN(C(=O)Nc3nc4cc(F)ccc4nc3OC)CC2)c1 | 44% (inactive) |
| COc1ccc(-c2csc(-c3cc(Cl)cc(Cl)c3Cl)n2)cc1 | 85.2% (inactive) |
| COc1ccc(C(=O)c2sc3nc(-c4cccs4)ccc3c2N)cc1OC | 61.2% (inactive) |
| C[N+]1(CC2CO2)CCCCCC1 (stereo not given) | 94.3% (inactive) |
| CCN1CCN(c2nc(NNC(=O)c3cccc(OC)c3)nc(N3CCN(C(c4ccccc4)c4ccccc4)CC3)n2)CC1 | 62.4% (inactive) |
| COc1cccc2c1C(=O)c1c(O)c3c(c(O)c1C2=O)C[C@@](O)(C(=O)COC(=O)c1ccccc1)C[C@@H]3OC1CC(N)C(O)C(C)O1 (stereo not given in full) | -87.9% (active) |
| O=S(=O)(NCCO)c1ccc(OCCOc2ccc(S(=O)(=O)NCCO)cc2)cc1 | 107% (inactive) |
| COc1cc2nc(Sc3sc(N)nc3C)n(-c3ccc(Oc4ccccc4)cc3)c(=O)c2cc1OC | 50.7% (inactive) |
| Cn1c(=O)c2[nH]c(C(O)c3ccc(Cl)cc3)nc2n(C)c1=O (stereo not given) | 91.3% (inactive) |
| COc1cccc(-c2nnc(COc3ccc(-c4nc5ccc(C)cc5[nH]4)cc3OC)o2)c1 | 54.4% (inactive) |
| CC(C)(C)CC(C)(C)c1ccc(O)c(Cc2ccc(Cl)cc2Cl)c1 | -86.5% (active) |
| CCOC(=O)C1=C(Nc2ccc(OC)cc2)C(N)=NC1=N | 59.8% (inactive) |
| CNC(=O)c1cc(Oc2ccc(NC(=O)Nc3ccc(Cl)c(OC(C)C)c3)c(F)c2)ccn1 | 24.1% (inactive) |
| COc1cc([C@@H]2c3cc4c(cc3[C@H](SC(=N)N)[C@H]3COC(=O)[C@H]23)OCO4)cc(OC)c1OC | 54.7% (inactive) |
| CCCN(CCC)CCCNC(=O)c1cc2c(-c3ccc(OC)c(OC)c3)nn(C)c2s1 | 22.1% (inactive) |
| N=C(N)c1ccc(-c2ccc(-c3ccccc3)s2)cc1F | -57.2% (active) |
| COc1ccc(-c2nc3sc(-c4ccccc4)c(-c4ccccc4)n3c2/C=C/c2ccc(F)cc2)cc1 | 83.2% (inactive) |
